Values joined by “and” are separate entries in the source; they are usually repeats but may differ in a detail not shown here. Equal values may be shown once. About 6,000 (1.7%) of roughly 350,000 compounds were called active. Another 5% or so got no clear call; they are omitted. No stated cut-off is given here; in the data, active means CPE inhibition above about 20% (passing the limit was not always enough); inconclusive means no clear call, values can overlap the other calls; tested in BHK-21 cells. Only a selection was taken, and actives are over-represented in it overall.
Experiment: inhibitors of DENV2 cytopathic effect, primary screen, cell-based, plate reader, single concentration (AID 651640);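 further: 0% = median of neutral control wells and 100% = median of positive control wells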
Details: DENV2-infected cells, cytopathic effect rescue, at 9.99 µM, stronger effect = higher value

Row | SMILES | CPE inhibition
1 | C[C@@H]1CCCCO[C@H](CN(C)S(=O)(=O)c2cn(C)cn2)[C@@H](C)CN([C@@H](C)CO)C(=O)c2cc(NC(=O)c3ccncc3)ccc2O1 | 1.9% (inactive)
2 | CCOc1ccc(/C=C/C(=O)N(CC)CC(=O)NCc2cccs2)cc1OC | 67.5% (active)
3 | C[C@@H]1CCCCO[C@@H](CN(C)Cc2ccc(C(=O)O)cc2)[C@H](C)CN([C@H](C)CO)C(=O)c2cc(NC(=O)Nc3ccc(F)cc3)ccc2O1 | 4.69% (inactive)
4 | CCCC#Cc1cnc2c(c1)C(=O)N([C@H](C)CO)C[C@@H](C)[C@@H](CN(C)C(=O)Nc1ccccc1F)O2 | -4.21% (inactive)
5 | CN(C)CC(=O)N[C@@H]1C[C@@H]2O[C@H](CO)CC[C@@H]2O[C@@H]1CCc1ccc(C#Cc2ccccc2)cc1 | 6.51% (inactive)
6 | Cc1c(CCC(=O)O)c(=O)oc2c(C)c(OCc3ccccc3Cl)ccc12 | -5.66% (inactive)
7 | O=C(C[C@H]1CC[C@H]2[C@@H](COC[C@@H](O)CN2Cc2ccccc2)O1)N[C@@H]1CCN(Cc2ccccc2)C1 | 17.9% (inactive)
8 | COc1ccc(-c2cn(CC[C@H]3CC[C@@H](NC(=O)CCN4CCCCC4)[C@H](CO)O3)nn2)cc1 | -5.26% (inactive)
9 | O=C(C1CCCC1)N1[C@H](CO)[C@@H](c2ccccc2)C12CN(CCC(F)(F)F)C2 | -3.05% (inactive)
10 | C[C@H](CO)N1C[C@H](C)[C@@H](CN(C)C(=O)Nc2ccc3c(c2)OCO3)Oc2ccc(NC(=O)NC3CCCCC3)cc2CC1=O | 9.47% (inactive)
11 | Cc1ccc(C(=O)N2CCN(S(=O)(=O)N3CCOCC3)CC2)cc1 | -4.28% (inactive)
12 | OC[C@H]1[C@H](c2ccc(-c3cccnc3)cc2)[C@H]2CN(Cc3ccccn3)CCCCN21 | 3.13% (inactive)
13 | O=C(COc1ccccc1)Nc1ccc(C(=O)N2CCCC2)cc1 | -2.25% (inactive)
14 | C[C@@H]1CN([C@H](C)CO)S(=O)(=O)c2ccc(C#C[C@@H](C)O)cc2O[C@H]1CN(C)C(=O)C1CCCCC1 | -8.28% (inactive)
15 | CO[C@H]1CN(C)C(=O)c2ccc(NC(=O)C3CC3)cc2OC[C@H](C)N(C(=O)CN2CCOCC2)C[C@@H]1C | -2.69% (inactive)
16 | Cc1cccc(S(=O)(=O)N2CC[C@@H]3[C@H]2c2cc(C#Cc4ccc(F)cc4)ccc2N[C@@H]3CO)c1 | 65.6% (active)
17 | Cc1ccccc1S(=O)(=O)N1[C@@H](C#N)[C@H](c2ccccc2)[C@@H]1CO | 8.15% (inactive)
18 | CCCNC(=O)Nc1ccc2c(c1)C(=O)N(C)C[C@@H](OC)[C@H](C)CN(CCC)[C@@H](C)CO2 | 3.79% (inactive)
19 | Cc1noc(C)c1S(=O)(=O)Nc1ccc2c(c1)C(=O)N([C@@H](C)CO)C[C@@H](C)[C@H](CN(C)Cc1ccc(-c3ccccc3)cc1)O2 | 35.7% (active)
20 | Cc1ccc(F)cc1S(=O)(=O)N[C@@H]1CCN(Cc2ccc(-c3ccccc3)cc2)C1 | -7.61% (inactive)
21 | C/C=C/c1cnc2c(c1)C(=O)N([C@H](C)CO)C[C@H](C)[C@@H](CN(C)C(=O)Nc1ccc(C(F)(F)F)cc1)O2 | -8.88% (inactive)

Row | SMILES | CPE inhibition
22 | O=C(Cc1ccncc1)N[C@@H]1CC[C@H](CCn2cc(-c3ccccc3F)nn2)O[C@H]1CO | 2.31% (inactive)
23 | Cc1ccccc1-c1ccc2c(c1)O[C@@H](CN(C)Cc1ccc(C(=O)O)cc1)[C@H](C)CN([C@H](C)CO)S2(=O)=O | 0.324% (inactive)
24 | COc1ccccc1-c1ccc([C@@H]2[C@@H](CO)N3CCCCN(C(=O)c4ccncc4)C[C@@H]23)cc1 | -5.15% (inactive)
25 | O=C(OCc1ccccc1)N1CCC2CC1c1ccc(-c3ccc4c(c3)OCO4)cc12 (stereo not drawn) | 59.5% (active)
26 | C[C@@H]1CCCCO[C@H](CN(C)S(=O)(=O)c2cccs2)[C@H](C)CN([C@@H](C)CO)C(=O)c2cc(NS(=O)(=O)c3cccs3)ccc2O1 | -8.04% (inactive)
27 | CN1C[C@H]2[C@@H](c3ccccc31)[C@@H](CO)N2C(=O)Nc1ccccc1 | 58.5% (active)
28 | CSc1ccc(Oc2cccc3c2S(=O)(=O)N([C@H](C)c2ccccc2)C[C@@H](COCc2ccccc2)O3)cc1C | 12% (inactive)
29 | O=C(NC1CCCC1)[C@H]1[C@H](CO)[C@H]2Cn3c(cccc3=O)[C@H]2N1C(=O)NC1CCCC1 | 1.25% (inactive)
30 | C[C@H]1CN([C@@H](C)CO)C(=O)c2cccc(NC(=O)NC3CCCCC3)c2O[C@H]1CN(C)CC1CCCCC1 | 30.3% (active)
31 | CC(C)(C)[S@](=O)N1Cc2cc(C(=O)N3CCCCC3)nc(-c3cccc(Br)c3)c2[C@@H]1CCO | 41.3% (active)
32 | COc1ccc(C#Cc2cnc3c(c2)C(=O)N([C@H](C)CO)C[C@@H](C)[C@@H](CN(C)C(=O)CN(C)C)O3)cc1 | 33.2% (active)
33 | CC(C)NC(=O)N(C)C[C@H]1Oc2ncc(-c3cccc(C#N)c3)cc2C(=O)N([C@@H](C)CO)C[C@H]1C | 1.79% (inactive)
34 | C[C@@H]1CN([C@H](C)CO)C(=O)Cc2cc(NC(=O)Nc3cccc4ccccc34)ccc2O[C@@H]1CN(C)Cc1ccc(C(=O)O)cc1 | -18.4% (inactive)
35 | CC(C)CC#Cc1ccc([C@H]2[C@H]3CN(C(=O)CN4CCOCC4)CC(=O)N3[C@H]2CO)cc1 | -1.35% (inactive)
36 | O=C(Nc1ccccc1F)N1CCCCN2[C@H](CO)[C@@H](c3ccc(-c4cccnc4)cc3)[C@H]2C1 | 5.39% (inactive)
37 | COc1ccc(/C=C/C(=O)OCC(=O)NCc2cccs2)cc1OC | -0.984% (inactive)
38 | COc1cccc(S(=O)(=O)N[C@H]2C=C[C@@H](CC(=O)NCc3ccccc3)O[C@@H]2CO)c1 | -4.65% (inactive)
39 | COCC(=O)N1[C@H](CO)[C@H](c2ccccc2-c2ccc(C)cc2)[C@@H]1C#N | -2.92% (inactive)
40 | COc1cccc(S(=O)(=O)N[C@H]2C=C[C@@H](CC(=O)NCc3ccc(F)cc3)O[C@@H]2CO)c1 | 3.36% (inactive)
41 | COc1ccc(-c2ccccc2[C@H]2[C@@H](C#N)N(C(=O)C3CCC3)[C@@H]2CO)cc1 | 3.73% (inactive)
42 | CCCNC(=O)N1[C@@H]2CN(C)c3ccccc3[C@@H]2[C@@H]1CO | -0.141% (inactive)

Row | SMILES | CPE inhibition
43 | CCN(CC(=O)NCC(=O)Nc1cccc(C)c1C)Cc1ccccc1 | 61.4% (active)
44 | C[C@H](CO)N1C[C@H](C)[C@H](CN(C)Cc2cccc(F)c2)Oc2ncc(C#CCN(C)C)cc2C1=O | -7.01% (inactive)
45 | O=C(Nc1cc(F)ccc1F)N1CCCCN2[C@H](C1)[C@H](c1ccc(-c3cccnc3)cc1)[C@@H]2CO | -2.73% (inactive)
46 | Cc1cccc(C(=O)O)c1[N+](=O)[O-] | 29.4% (active)
47 | C[C@H](CO)N1C[C@H](C)[C@@H](CN(C)S(=O)(=O)c2ccccc2)OCCCC[C@H](C)Oc2ccc(NC(=O)NC3CCCCC3)cc2C1=O | -3.62% (inactive)
48 | COc1cccc(-c2ccc3c(c2)O[C@H](CN(C)C(=O)C2CCOCC2)[C@H](C)CN([C@H](C)CO)S3(=O)=O)c1 | -2.8% (inactive)
49 | C[C@H]1CN([C@@H](C)CO)C(=O)c2cc(/C=C/c3ccccc3)cnc2O[C@H]1CN(C)Cc1cccc(C(=O)O)c1 | -8.76% (inactive)
50 | CCOc1ccc(Oc2nc(C)cc(OC)n2)nn1 | 71.4% (active)
51 | C[C@H]1CN([C@@H](C)CO)C(=O)c2cccc(NC(=O)Nc3ccccc3)c2O[C@@H]1CN(C)S(=O)(=O)c1ccc(F)cc1 | 13.7% (inactive)
52 | Cc1noc(C)c1NC(=O)N(C)C[C@@H]1Oc2c(NC(=O)C3CCCCC3)cccc2C(=O)N([C@H](C)CO)C[C@@H]1C | -0.956% (inactive)
53 | C[C@@H]1CN([C@H](C)CO)C(=O)c2cccc(NC(=O)Nc3ccc4c(c3)OCO4)c2O[C@H]1CN(C)S(=O)(=O)c1ccccc1 | -7.78% (inactive)
54 | Cc1ccccc1S(=O)(=O)N1[C@H](C#N)[C@H](c2ccccc2)[C@@H]1CO | 119% (active)
55 | COc1ccc(CN2[C@@H](CO)[C@@H]3c4ccccc4N(C(=O)Nc4ccccc4)C[C@@H]32)cc1 | -9.93% (inactive)
56 | CCO[C@H]1OC(C(=O)Nc2ccccc2)=C[C@@H](C2CC2)[C@@H]1CCCO | -12.3% (inactive)
57 | Cc1ccc(CN2CC(N3CCC(Cc4ccccc4)CC3)CS2(=O)=O)cc1 (stereo not drawn) | -8.76% (inactive)
58 | C/C=C/c1cnc2c(c1)C(=O)N([C@H](C)CO)C[C@H](C)[C@H](CN(C)C(=O)c1cccc(F)c1)O2 | -1% (inactive)
59 | O=C(N[C@@H]1CC[C@@H](CCn2cc(-c3ccccn3)nn2)O[C@@H]1CO)c1ccccc1 | -2.85% (inactive)
60 | COc1ccc(C2=NN(C(=O)CCC(=O)O)C(c3cccs3)C2)cc1OC (stereo not drawn) | -2.94% (inactive)
61 | C[C@@H]1CN([C@H](C)CO)C(=O)c2cccc(NC(=O)Nc3ccccc3)c2O[C@@H]1CN(C)C(=O)NC1CCCCC1 | -11% (inactive)
62 | O=S(=O)(c1ccccc1)N1CC[C@@H]2[C@@H](CO)Nc3ccc(-c4ccccc4F)cc3[C@@H]21 | 16.3% (inactive)
63 | C/C=C/c1ccc(C2[C@H]3CNC[C@@H]2N3C(=O)Nc2ccc(F)cc2)cc1 (stereo partly drawn) | 0.029% (inactive) and 10.5% (inactive)

Reference: PubChem BioAssay AID651640 (Broad Institute, 2012)
